Measurements published in PubChem BioAssay.
Activity calls are given as the source filed them.

Assays:
[1] = tested on: Plasmodium falciparum Sir2 (PF13_0152, Sir2A); assay: Plasmodium falciparum Sir2A binding compounds – biochemical, small-molecule microarray, 635 nm fluorescence, primary screen (AID 1098); settings: fluorescence 635 nm, higher = more signal;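 further: score merges spot fluorescence intensity with its signal-to-noise ratio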
[2] = probe aDKK1 binding to arrayed compounds – biochemical, biotinylated probe, 635/667 nm fluorescence, primary screen (AID 1099); settings: small-molecule microarray, higher = more signal;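 further: score merges 667nm spot fluorescence with signal to noise across triplicate slides; reference of the scale not given here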
[3] = probe aCHRDL2 binding to arrayed compounds – biochemical, biotinylated probe, 635/667 nm fluorescence, primary screen (AID 1100); settings: small-molecule microarray, higher = more signal
[4] = change in splice reporter luminescence, either direction, cell-based, HEK293, spliceosome inhibition project, primary screen (AID 1101); settings: HEK293 splicing luciferase reporter, 24 h, higher = more signal, called active from +8 up or from −8 down;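 further: HEK293 cells carrying a splicing-competent luciferase reporter gene; test concentration not given here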
[5] = molecular target: Fibroblast growth factor 10 (Homo sapiens) (UniProt O15520); assay: compounds binding fibroblast growth factor 10 – biochemical, small-molecule microarray, 635 nm fluorescence, primary screen (AID 1102); settings: FGF10 binding, fluorescence 635 nm, higher = more signal
[6] = tested on: glycogen synthase kinase-3 (GSK3A per assay name; protocol says GSK3B); assay: compounds binding glycogen synthase kinase-3 – biochemical, small-molecule microarray, 635 nm fluorescence, GSK3A, primary screen (AID 1103); settings: fluorescence 635 nm, higher = more signal; further: the record names both GSK3A and GSK3B
[7] = molecular target: Epidermal growth factor receptor (Homo sapiens) (UniProt P00533); assay: compounds binding epidermal growth factor receptor – biochemical, small-molecule microarray, 635 nm fluorescence, primary screen (AID 1104); settings: EGFR binding, higher = more signal;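 further: score merges 667 nm emission intensity with spot signal to noise over triplicate slides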
[8] = molecular target: Follistatin-related protein 3 (Homo sapiens) (UniProt O95633); assay: compounds binding follistatin-related protein 3 – biochemical, small-molecule microarray, 635 nm fluorescence, primary screen (AID 1105); settings: FSTL3 binding, higher = more signal;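 further: score merges emission near 667 nm and signal to noise per printed spot across three slides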
[9] = molecular target: Dickkopf-related protein 1 (Homo sapiens) (UniProt O94907); assay: small molecules binding DKK1 protein – biochemical, small-molecule microarray, 635 nm fluorescence scan, primary screen (AID 1106); settings: higher = more signal;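 further: score merges emission near 667 nm with signal to noise over three replicate slides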
[10] = tested on: Inhibin beta A chain (activin A); assay: small molecules binding activin A – biochemical, small-molecule microarray, 635 nm fluorescence scan, primary screen (AID 1107); settings: INHBA, higher = more signal;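 further: mouse activin A protein probed at 4.33 µg/mL on printed slides; score merges bound-protein fluorescence near 667 nm with spot signal-to-noise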

Follistatin-related protein 3 (Homo sapiens), sequence (O95633 whole entry, looked up): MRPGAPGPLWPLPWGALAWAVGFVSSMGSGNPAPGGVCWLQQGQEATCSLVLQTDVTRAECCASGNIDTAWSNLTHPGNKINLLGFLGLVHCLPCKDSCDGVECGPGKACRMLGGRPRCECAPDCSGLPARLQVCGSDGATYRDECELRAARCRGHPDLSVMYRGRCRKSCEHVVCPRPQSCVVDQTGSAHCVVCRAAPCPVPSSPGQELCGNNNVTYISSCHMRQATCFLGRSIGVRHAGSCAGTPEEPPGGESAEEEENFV
Dickkopf-related protein 1 (Homo sapiens), sequence (O94907 whole entry, looked up): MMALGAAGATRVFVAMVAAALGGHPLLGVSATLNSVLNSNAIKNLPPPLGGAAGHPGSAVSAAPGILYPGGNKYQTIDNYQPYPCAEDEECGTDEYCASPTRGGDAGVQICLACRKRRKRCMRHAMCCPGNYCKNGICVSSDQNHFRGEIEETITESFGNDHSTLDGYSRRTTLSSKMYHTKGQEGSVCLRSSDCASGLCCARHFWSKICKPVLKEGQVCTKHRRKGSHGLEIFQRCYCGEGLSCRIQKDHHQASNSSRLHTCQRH
Fibroblast growth factor 10 (Homo sapiens), sequence (O15520 whole entry, looked up): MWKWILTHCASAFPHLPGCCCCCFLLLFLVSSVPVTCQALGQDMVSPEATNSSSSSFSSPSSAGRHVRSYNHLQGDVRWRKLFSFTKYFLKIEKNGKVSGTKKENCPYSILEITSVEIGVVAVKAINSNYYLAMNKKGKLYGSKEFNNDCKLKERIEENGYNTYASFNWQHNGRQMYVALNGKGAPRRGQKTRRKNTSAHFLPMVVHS
Epidermal growth factor receptor (Homo sapiens), sequence (P00533 whole entry, looked up): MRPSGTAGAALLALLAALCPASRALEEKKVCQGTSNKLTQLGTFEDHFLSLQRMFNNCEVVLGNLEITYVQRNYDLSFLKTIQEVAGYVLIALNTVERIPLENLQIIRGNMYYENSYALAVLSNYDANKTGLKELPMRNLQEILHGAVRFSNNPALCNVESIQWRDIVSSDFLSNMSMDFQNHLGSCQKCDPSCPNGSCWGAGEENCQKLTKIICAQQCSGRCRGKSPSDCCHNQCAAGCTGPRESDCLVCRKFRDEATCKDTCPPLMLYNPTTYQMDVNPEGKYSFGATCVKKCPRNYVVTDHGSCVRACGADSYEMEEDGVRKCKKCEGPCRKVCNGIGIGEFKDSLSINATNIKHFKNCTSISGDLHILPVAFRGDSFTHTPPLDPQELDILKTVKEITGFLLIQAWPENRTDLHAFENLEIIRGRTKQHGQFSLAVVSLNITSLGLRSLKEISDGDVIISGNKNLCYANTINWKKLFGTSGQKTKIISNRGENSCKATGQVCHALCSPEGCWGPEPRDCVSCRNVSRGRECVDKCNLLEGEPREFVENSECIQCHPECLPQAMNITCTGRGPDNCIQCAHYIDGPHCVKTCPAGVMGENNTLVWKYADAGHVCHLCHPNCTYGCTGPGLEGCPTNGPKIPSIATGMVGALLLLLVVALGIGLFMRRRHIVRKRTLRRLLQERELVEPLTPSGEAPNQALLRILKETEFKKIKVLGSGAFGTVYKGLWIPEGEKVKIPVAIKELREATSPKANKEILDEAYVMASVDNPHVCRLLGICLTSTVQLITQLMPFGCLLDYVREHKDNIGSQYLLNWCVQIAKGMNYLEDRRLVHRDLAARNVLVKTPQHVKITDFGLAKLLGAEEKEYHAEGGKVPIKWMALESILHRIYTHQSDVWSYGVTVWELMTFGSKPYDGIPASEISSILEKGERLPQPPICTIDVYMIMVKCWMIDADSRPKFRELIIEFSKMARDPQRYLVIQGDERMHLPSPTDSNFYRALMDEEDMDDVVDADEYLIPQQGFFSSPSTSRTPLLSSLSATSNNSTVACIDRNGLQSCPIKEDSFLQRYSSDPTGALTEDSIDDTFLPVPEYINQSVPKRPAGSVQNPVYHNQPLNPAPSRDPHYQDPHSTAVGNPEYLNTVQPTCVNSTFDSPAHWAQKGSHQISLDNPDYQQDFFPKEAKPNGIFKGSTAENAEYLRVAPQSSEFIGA

Row | Structure (SMILES) | composite z-score [1] | composite z-score [2] | composite z-score [3] | z-score [4] | composite z-score [5] | composite z-score [6] | composite z-score [7] | composite z-score [8] | composite z-score [9] | composite z-score [10]
1 | COCCOC(=O)N1C(=O)[C@@]2(c3cc(C#CC4=CCCCC4)ccc31)[C@H](C(=O)Nc1nc3ccccc3s1)[C@H]1C(=O)O[C@H](c3ccccc3)[C@H](c3ccccc3)N1[C@@H]2c1ccc(O)cc1 | 0.61 | 0.157 | -0.0764 | 0.111 (inactive) | 0.669 | 1.28 | 0.635 | 0.918 | 1.11 | 0.872
2 | CCCN1C(=O)[C@@]2(Cc3ccccc31)N=C(c1ccc(OCCCO)cc1)O[C@H]2c1ccccc1 | 1.48 | 0.402 | 0.949 | -1.46 (inactive) | 0.988 | 1.23 | -0.286 | 0.191 | 0.335 | 0.873
3 | Cc1ccc(S[C@]2(C(=O)NC(C)C)CC(=O)N(Cc3cc(C(F)(F)F)cc(C(F)(F)F)c3)[C@@H]2c2ccc(CO)cc2)cc1 | 1.45 | -0.227 | 0.675 | 0.681 (inactive) | -0.671 | -1.27 | -1.48 | -1.57 | -1.5 | -0.403
4 | COC(=O)C(CC#Cc1ccc2c(c1)[C@]1(C(=O)N2)[C@H](c2ccc(O)cc2)N2[C@H](c3ccccc3)[C@H](c3ccccc3)OC(=O)[C@H]2[C@@H]1C(=O)NC[C@H](O)c1ccccc1)C(=O)OC | -0.282 | 0.6 | 0.405 | 0.0183 (inactive) | 0.986 | 1.11 | 0.588 | 0.523 | 0.432 | 0.335
5 | [N-]=[N+]=Nc1ccccc1C[C@]1(C(=O)O)COC(c2ccc(OCCCO)cc2)=N1 | 1.15 | 0.336 | 0.829 | -1.08 (inactive) | -0.51 | -1.1 | -0.473 | -0.543 | -0.885 | 0.764
6 | COCCOC(=O)N1C(=O)[C@@]2(c3cc(C#CCCO)ccc31)[C@H](C(=O)Nc1nc3ccccc3s1)[C@H]1C(=O)O[C@H](c3ccccc3)[C@H](c3ccccc3)N1[C@@H]2c1ccc(O)cc1 | 0.972 | 0.513 | 0.355 | -0.221 (inactive) | 1.16 | 1.34 | 0.989 | 1.43 | 0.957 | 0.211
7 | CO[C@H]1O[C@H](CO)[C@@H](OC(=O)CCc2ccccc2)[C@@H]2OC(=O)[C@@H](Cc3ccccc3)C/C=C/C[C@H](Cc3ccccc3)C(=O)O[C@@H]12 | 0.228 | 0.253 | 0.585 | -1.57 (inactive) | 0.469 | 0.714 | -0.199 | 1.11 | 0.46 | 0.925
8 | COCCCNC(=O)[C@@]1(CCC(=O)OC(C)(C)C)N=C(c2ccc(OCCCO)cc2)O[C@H]1c1ccccc1N=[N+]=[N-] | 1.46 | 1.36 | 1.32 | -0.912 (inactive) | 1.23 | 1.31 | -0.182 | 0.209 | 0.795 | 0.739
9 | CCOc1cc(C(O)C2C=CC3C(=O)NC(=O)C3N2Nc2ccc(Cl)cc2Cl)ccc1O (stereo not given) | -0.402 | 0.737 | 0.942 | 1.22 (inactive) | -0.251 | -0.848 | -0.238 | -0.859 | -0.765 | 1.37
10 | C#CCN(Cc1ccccc1Br)[C@H](/C=C/c1ccccc1)[C@@H](O)Cc1ccccc1 | -0.699 | 0.12 | 0.857 | -1.51 (inactive) | -0.636 | -0.705 | -1.45 | -1.21 | -1.42 | 1.35
11 | COc1cccc(C)c1NC(=O)O[C@H]1[C@H](OC(=O)Nc2ccccc2-c2ccccc2)[C@H](OC(=O)Nc2ccccc2-c2ccccc2)[C@@H](OC)O[C@@H]1CO | 0.861 | 0.796 | 0.549 | 0.118 (inactive) | 1.18 | 1.33 | 0.649 | 1.3 | 0.717 | 0.729
12 | O=C1OCCC/C=C\[C@H]2OC34C=CCN(c5ccc6ccccc6c5)C(=O)[C@H]3N(CCO)C(=O)[C@@H]4C12 (stereo not given in full) | 1.32 | -0.416 | 0.256 | -1.07 (inactive) | -0.654 | -0.785 | -1.83 | -1.59 | -1.09 | 0.0621
13 | COC(=O)[C@@]1(Cc2ccc(OC)cc2)[C@H]2c3cc(C(=O)N4CCCC4)n(CCO)c3C[C@H]2CN1C(=O)c1ccccc1 | 0.333 | 0.798 | 0.888 | -1.14 (inactive) | 0.717 | 0.483 | 0.0327 | 0.155 | -0.418 | 0.45
14 | Cc1cc(C)c(C(O)C2C=CC3C(=O)N(c4ccccc4)C(=O)C3N2Nc2ccccc2F)c(C)c1 (stereo not given) | 0.622 | -0.134 | 0.706 | 1.75 (inactive) | 0.119 | -0.574 | -0.396 | -0.191 | -0.26 | 0.72
15 | COc1ccc([Si](C)(C)[C@H]2[C@H](CC(=O)N(CCO)Cc3ccccc3)O[C@@]3(C(=O)N(C)c4c(Br)cc(C)cc43)[C@@H]2C)cc1 | 0.827 | -0.0876 | -0.356 | -1.34 (inactive) | 0.968 | 0.691 | 1.19 | 1.18 | 0.766 | 0.611
16 | CCOC(=O)C=Cc1cccc(C)c1O | 0.995 | -0.123 | -0.0819 | -1.41 (inactive) | -0.119 | -0.414 | 0.069 | -0.101 | -0.199 | 0.39
17 | C=CCC(OC(C)=O)[C@@H]1[C@@H](N(Cc2cccc3ccccc23)C(=O)Cc2ccc(F)cc2)c2cc(OCCCO)ccc2N1C(=O)c1ccc2ccccc2c1 (stereo not given in full) | -0.246 | -0.469 | 0.0515 | -0.527 (inactive) | -0.134 | 0.0566 | 0.0199 | 0.565 | 0.301 | 1.24
18 | CCCC=C(CCC)[C@@H](NC(=O)C(C)(C)C)c1ccc(C(=O)OC)cc1 | -0.0973 | 1.13 | 1.06 | -0.58 (inactive) | -0.129 | -0.107 | -0.0375 | 0.11 | -0.58 | 0.757
19 | COCCCNC(=O)[C@@H]1c2ccccc2C(=O)N(C(C)C)[C@H]1c1ccc(CO)cc1 | 0.634 | -0.0293 | 0.39 | 0.555 (inactive) | -0.346 | -0.291 | -0.104 | 0.115 | 0.0487 | 0.761
20 | O=C1[C@H]2C=C(I)[C@H](C[C@@H]2OCCOCCO)[C@@]12CO2 | 0.558 | -0.261 | -0.751 | -0.0672 (inactive) | 0.954 | 0.671 | 0.83 | 1.12 | 0.459 | 0.555
21 | CCOC(=O)C1=CC[C@@H](c2ccccc2F)N(S(=O)(=O)c2ccc(C)cc2)[C@H]1c1ccccc1 | 0.441 | 0.128 | -0.106 | -1.12 (inactive) | 0.801 | 1.16 | 0.486 | 0.766 | 0.253 | 0.713
